According to the supplement of paper PMC10849652:
Targets with a hit are over-represented here; the source holds about 8,800 in all. About 0.5% of all pairs of compound and target were hits. A number with no mark means an inactive call.

What was measured:
Test in all cases: log2 fold change, soluble protein after heating vs DMSO (PISA); higher = thermal stabilisation; K562 lysate, 10 uM; active = over 0.2 and 3.5 SD of the protein, either way, in both replicates (recomputed)
[1] = compound: C#Cc1cccc(Nc2ncnc3cc(OCCOC)c(OCCOC)cc23)c1 [erlotinib]
Procedure, shortened: (§1)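 Pellets of K562 cells were dounce-homogenised in PBS pH 7.4 with 1 mM MgCl2, and the crude extract was held at 1 mg/mL protein for a 30 min treatment with 10 μM compound. Aliquots were heated for 3 min over 48°C-58°C and pooled before NP-40 was added to 0.5% at 4°C. The supernatant from 21,000xg for 90 min was quantified by TMTpro 16plex LC-MS/MS with channel sums equalised. Values are reported from duplicates as log-two fold change in thermal stability relative to solvent controls.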

[2] = compound: C/C(=N\NC(=O)C1=CC(=CC=C1)S(=O)(=O)N2CCOCC2)/C3=C(C=CC(=C3)Cl)O
Procedure, shortened: as §1

[3] = compound: C1=CC(=CC=C1C2=NC3=C(N2)C=C(C=C3)C(=O)N)OC4=CC=C(C=C4)Cl
Procedure, shortened: as §1

[4] = compound: C1=CC2=C(C=CC(=C2)/C=C\3/C(=O)NC(=NCC4=CC=CS4)S3)N=C1
Procedure, shortened: as §1

[5] = compound: C1=CC2=NC=CN=C2C=C1/C=C/3\C(=O)NC(=O)S3
Procedure, shortened: as §1

[6] = compound: C1=CC=C(C=C1)C2=NC(=C(N2)C3=CC=NC=C3)C4=CC(=C(C=C4)Cl)O
Procedure, shortened: as §1

[7] = compound: C1=CC=C2C(=C1)C3=NNC4=CC=CC(=C43)C2=O
Procedure, shortened: as §1

[8] = compound: C1CCN(C1)C(=O)NC2=CC=CC(=C2)NC3=NC=C(C(=N3)NCCC4=CN=CN4)Br
Procedure, shortened: as §1

[9] = compound: C1CN(CCC1(CC2=CC=C(C=C2)Cl)N)C3=NC=NC4=C3C=CN4
Procedure, shortened: as §1

[10] = compound: C1COCCN1CCN2C3=CC=CC=C3N=C2NC(=O)C4=CC(=CC=C4)[N+](=O)[O-] [IRAK-1-4 Inhibitor I]
Procedure, shortened: as §1

[11] = compound: C=CC(=O)N1CCC[C@@H](n2nc(-c3ccc(Oc4ccccc4)cc3)c3c(N)ncnc32)C1 [ibrutinib]
Procedure, shortened: as §1

[12] = compound: CC(=O)c1cnc2ccc(-c3cc(Cl)c(O)c(Cl)c3)nc2c1N[C@H]1CC[C@H](CN(C)C)CC1
Procedure, shortened: as §1

[13] = compound: CC(C)(C)Cn1c(N)nc2ccc(-c3[nH]c(C(C)(C)C)nc3-c3ccc(F)cc3)nc21 [ralimetinib]
Procedure, shortened: as §1

[14] = compound: CC(C)(O)CC(=O)NCCn1ccc2ncnc(Nc3ccc(Oc4cccc(C(F)(F)F)c4)c(Cl)c3)c21
Procedure, shortened: as §1

[15] = compound: CC(C)C1=C2N=C(C=C(N2N=C1)NCC3=CC=CC=C3)NCCCCCCN
Procedure, shortened: as §1

[16] = compound: CC1=C(C(CC(=O)N1)C2=CC=C(C=C2)C(F)(F)F)C(=O)NC3=C(C=C4C(=C3)C=NN4)F
Procedure, shortened: as §1

[17] = compound: CC1=C(C2=C(C=C1)C(=O)C3=CC=CC=C3N2CCCN)C
Procedure, shortened: as §1

[18] = compound: CC1=C(C=C(C=C1)NC(=O)C2=CC(=CC=C2)C(C)(C)C#N)NC3=CC4=C(C=C3)N=CN(C4=O)C
Procedure, shortened: as §1

[19] = compound: CC1=C(C=C(C=C1)NC(=O)C2=CC(=CC=C2)N(C)C)NC(=O)C3=CC=C(C=C3)O
Procedure, shortened: as §1

[20] = compound: CC1=CC=C(C=C1)SC2=C3C=C(SC3=CN=C2)C(=O)N
Procedure, shortened: as §1

Chain of UniProt Q9UI95 (Q9UI95 whole entry, looked up): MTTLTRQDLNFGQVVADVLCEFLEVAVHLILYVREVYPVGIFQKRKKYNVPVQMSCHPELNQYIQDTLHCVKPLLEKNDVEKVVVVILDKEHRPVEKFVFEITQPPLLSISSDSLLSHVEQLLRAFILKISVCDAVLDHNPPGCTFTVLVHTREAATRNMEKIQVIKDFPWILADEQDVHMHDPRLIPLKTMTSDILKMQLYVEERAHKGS
Chain of UniProt Q8IYU8 (Q8IYU8 whole entry, looked up): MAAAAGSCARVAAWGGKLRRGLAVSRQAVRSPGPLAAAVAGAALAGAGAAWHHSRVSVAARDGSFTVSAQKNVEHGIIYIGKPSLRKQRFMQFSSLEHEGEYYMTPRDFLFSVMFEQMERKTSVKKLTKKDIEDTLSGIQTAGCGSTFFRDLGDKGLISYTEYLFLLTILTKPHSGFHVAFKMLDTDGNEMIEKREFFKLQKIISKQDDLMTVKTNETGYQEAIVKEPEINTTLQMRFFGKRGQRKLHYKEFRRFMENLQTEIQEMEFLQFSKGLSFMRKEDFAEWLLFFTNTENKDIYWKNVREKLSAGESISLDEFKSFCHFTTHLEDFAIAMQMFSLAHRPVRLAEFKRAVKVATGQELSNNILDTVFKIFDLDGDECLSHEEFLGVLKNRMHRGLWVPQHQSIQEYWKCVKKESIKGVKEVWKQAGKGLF
Chain of UniProt Q96II8 (Q96II8 whole entry, looked up): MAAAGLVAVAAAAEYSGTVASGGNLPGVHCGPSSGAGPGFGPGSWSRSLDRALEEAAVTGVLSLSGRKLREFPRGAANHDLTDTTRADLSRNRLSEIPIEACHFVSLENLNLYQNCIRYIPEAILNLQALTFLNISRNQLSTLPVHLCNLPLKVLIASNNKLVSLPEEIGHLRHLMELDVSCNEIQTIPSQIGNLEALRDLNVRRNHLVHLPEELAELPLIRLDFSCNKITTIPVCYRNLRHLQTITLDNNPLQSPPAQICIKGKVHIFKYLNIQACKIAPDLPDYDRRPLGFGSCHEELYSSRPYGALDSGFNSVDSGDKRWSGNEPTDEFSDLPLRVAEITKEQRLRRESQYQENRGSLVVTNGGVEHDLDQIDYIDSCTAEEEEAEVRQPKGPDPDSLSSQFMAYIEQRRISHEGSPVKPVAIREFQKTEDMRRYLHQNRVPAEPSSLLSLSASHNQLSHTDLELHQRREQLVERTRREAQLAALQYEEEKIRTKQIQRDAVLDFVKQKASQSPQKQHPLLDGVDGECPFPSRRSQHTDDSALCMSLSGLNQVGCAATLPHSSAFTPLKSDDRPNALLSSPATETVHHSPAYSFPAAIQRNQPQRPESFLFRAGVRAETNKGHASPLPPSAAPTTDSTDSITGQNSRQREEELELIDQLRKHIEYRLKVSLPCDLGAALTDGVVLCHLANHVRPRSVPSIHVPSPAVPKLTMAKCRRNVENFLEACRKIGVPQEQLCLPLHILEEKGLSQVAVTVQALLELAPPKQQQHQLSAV
Chain of UniProt Q93074 (Q93074 whole entry, looked up): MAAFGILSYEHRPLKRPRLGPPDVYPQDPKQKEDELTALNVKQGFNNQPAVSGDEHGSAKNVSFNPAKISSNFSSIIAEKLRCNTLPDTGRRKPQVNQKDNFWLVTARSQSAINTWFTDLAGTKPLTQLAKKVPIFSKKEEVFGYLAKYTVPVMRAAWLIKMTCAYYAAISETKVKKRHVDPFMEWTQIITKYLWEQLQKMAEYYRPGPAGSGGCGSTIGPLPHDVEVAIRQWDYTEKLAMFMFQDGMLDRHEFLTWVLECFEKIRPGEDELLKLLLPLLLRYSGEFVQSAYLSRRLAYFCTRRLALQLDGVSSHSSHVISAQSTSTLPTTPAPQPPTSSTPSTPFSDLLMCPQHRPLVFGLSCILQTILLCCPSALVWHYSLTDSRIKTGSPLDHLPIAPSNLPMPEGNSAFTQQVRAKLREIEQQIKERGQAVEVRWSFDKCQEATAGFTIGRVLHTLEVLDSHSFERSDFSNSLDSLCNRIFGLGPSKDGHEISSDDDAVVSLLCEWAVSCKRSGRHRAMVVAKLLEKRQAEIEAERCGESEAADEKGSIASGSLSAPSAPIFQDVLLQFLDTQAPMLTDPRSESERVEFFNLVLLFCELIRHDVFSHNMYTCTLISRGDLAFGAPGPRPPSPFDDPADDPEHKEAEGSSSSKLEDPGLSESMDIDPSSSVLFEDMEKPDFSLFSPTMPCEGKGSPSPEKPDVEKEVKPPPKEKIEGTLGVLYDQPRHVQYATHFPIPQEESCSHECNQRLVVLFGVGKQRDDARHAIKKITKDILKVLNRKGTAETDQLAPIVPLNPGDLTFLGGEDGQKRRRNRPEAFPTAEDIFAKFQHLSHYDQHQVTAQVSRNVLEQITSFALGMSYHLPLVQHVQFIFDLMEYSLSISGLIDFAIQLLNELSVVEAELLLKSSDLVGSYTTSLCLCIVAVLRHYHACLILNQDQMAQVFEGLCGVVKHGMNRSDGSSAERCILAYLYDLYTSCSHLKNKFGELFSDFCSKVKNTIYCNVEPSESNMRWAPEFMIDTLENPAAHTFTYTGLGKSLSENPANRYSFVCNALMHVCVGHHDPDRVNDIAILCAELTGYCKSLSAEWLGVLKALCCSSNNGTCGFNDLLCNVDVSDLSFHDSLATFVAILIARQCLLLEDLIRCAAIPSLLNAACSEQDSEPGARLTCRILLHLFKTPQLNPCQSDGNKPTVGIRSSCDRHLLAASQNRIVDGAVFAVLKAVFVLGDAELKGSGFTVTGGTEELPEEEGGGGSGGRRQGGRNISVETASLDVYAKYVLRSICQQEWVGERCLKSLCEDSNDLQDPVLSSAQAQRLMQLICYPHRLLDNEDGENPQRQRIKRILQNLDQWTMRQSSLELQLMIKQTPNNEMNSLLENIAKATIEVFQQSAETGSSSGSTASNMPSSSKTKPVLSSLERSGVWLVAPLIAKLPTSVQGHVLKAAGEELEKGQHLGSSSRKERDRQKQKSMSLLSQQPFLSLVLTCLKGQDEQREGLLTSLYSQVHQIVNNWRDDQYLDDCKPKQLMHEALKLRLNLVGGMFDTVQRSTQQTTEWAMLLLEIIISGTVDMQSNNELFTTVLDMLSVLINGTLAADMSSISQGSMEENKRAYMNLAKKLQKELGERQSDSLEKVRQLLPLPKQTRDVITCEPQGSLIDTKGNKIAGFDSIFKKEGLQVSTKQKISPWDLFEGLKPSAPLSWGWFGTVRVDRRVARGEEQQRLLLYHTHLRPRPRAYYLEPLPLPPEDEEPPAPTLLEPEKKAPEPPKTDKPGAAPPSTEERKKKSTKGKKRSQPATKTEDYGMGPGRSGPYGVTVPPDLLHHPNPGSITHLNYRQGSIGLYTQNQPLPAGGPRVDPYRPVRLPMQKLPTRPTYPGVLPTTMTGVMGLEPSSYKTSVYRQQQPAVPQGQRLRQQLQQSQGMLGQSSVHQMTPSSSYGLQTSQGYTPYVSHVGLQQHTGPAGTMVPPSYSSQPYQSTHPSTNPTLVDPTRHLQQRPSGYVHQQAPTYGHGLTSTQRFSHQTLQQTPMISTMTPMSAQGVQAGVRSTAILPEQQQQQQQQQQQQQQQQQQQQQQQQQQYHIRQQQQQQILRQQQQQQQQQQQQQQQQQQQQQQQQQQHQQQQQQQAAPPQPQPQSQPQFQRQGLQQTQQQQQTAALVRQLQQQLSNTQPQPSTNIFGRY
Chain of UniProt Q92615 (Q92615 whole entry, looked up): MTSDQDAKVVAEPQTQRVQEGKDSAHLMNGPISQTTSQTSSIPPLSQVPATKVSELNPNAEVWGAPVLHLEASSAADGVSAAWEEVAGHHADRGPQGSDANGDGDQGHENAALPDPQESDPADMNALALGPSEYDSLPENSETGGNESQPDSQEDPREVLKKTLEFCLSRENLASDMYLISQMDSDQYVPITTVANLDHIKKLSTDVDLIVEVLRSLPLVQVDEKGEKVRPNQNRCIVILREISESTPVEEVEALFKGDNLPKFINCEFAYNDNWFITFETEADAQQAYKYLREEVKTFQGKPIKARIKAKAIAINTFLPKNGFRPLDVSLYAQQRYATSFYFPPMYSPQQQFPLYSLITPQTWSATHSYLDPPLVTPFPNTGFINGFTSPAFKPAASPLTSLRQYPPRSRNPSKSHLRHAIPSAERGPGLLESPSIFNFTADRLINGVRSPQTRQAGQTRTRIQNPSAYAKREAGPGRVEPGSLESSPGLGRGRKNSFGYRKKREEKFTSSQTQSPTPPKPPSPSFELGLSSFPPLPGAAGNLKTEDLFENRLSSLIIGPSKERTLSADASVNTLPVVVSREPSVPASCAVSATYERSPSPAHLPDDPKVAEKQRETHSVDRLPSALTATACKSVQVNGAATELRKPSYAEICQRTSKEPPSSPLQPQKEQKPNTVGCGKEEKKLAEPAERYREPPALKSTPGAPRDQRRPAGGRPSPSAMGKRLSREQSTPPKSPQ
Chain of UniProt Q8N5G2 (Q8N5G2 whole entry, looked up): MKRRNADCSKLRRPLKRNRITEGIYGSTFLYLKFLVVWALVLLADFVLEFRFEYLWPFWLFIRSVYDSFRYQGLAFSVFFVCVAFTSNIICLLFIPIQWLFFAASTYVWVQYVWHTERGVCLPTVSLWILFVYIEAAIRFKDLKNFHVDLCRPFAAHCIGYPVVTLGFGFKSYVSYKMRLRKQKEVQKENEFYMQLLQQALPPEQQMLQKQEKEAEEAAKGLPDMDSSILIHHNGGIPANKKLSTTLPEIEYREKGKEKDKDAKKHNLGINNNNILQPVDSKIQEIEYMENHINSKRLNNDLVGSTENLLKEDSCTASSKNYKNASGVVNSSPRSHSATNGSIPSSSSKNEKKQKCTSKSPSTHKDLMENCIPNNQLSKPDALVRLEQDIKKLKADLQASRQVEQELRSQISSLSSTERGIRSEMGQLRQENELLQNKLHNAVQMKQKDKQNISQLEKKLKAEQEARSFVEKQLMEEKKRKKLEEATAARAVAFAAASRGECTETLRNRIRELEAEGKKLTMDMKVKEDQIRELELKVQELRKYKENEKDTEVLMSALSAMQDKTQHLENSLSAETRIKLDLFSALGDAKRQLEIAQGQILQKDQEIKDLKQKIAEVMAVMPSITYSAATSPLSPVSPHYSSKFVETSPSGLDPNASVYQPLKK

Row | Target | log2 fold change [1] | log2 fold change [2] | log2 fold change [3] | log2 fold change [4] | log2 fold change [5] | log2 fold change [6] | log2 fold change [7] | log2 fold change [8] | log2 fold change [9] | log2 fold change [10] | log2 fold change [11] | log2 fold change [12] | log2 fold change [13] | log2 fold change [14] | log2 fold change [15] | log2 fold change [16] | log2 fold change [17] | log2 fold change [18] | log2 fold change [19] | log2 fold change [20]
1 | MRPL28 (UniProt Q13084) | -0.112 | -0.085 | 0.027 | 0.011 | -0.074 | 0.017 | 0.024 | 0.042 | -0.031 | -0.03 | 0.151 | 0.04 | 0.027 | -0.005 | 0.012 | -0.112 | -0.017 | 0.057 | -0.012 | 0.023
2 | MAD2L2 (UniProt Q9UI95) | 0.173 | 0.004 | 0.209 | -0.035 | 0.035 | -0.09 | -0.101 | 0.094 | 0.102 | 0.004 | -0.015 | -0.173 | 0.103 | -0.08 | -0.03 | -0.001 | -0.059 | 0.053 | -0.106 | -0.132
3 | MED12 isoform 2 (UniProt Q93074) | 0.007 | -0.037 | 0 | 0.009 | 0.008 | 0.004 | -0.025 | -0.013 | 0.011 | -0.035 | 0.004 | -0.019 | 0.022 | -0.009 | -0.005 | 0.009 | 0.003 | -0.005 | 0.037 | 0.02
4 | LRCH3 (UniProt Q96II8) | 0.043 | 0.047 | 0.021 | -0.013 | 0.001 | 0 | -0.053 | -0.102 | -0.014 | 0.028 | -0.052 | -0.016 | -0.004 | -0.017 | 0.015 | -0.015 | -0.025 | 0.047 | 0.07 | 0.034
5 | METTL2A (UniProt Q96IZ6) | 0.023 | -0.009 | -0.026 | 0.037 | 0 | -0.018 | -0.026 | 0.002 | 0.166 | 0.042 | -0.006 | 0.044 | 0.048 | 0.068 | 0.018 | 0.021 | 0.038 | -0.029 | -0.025 | 0.002
6 | MICU2 (UniProt Q8IYU8) | 0.025 | 0.04 | -0.008 | -0.024 | -0.011 | 0.061 | -0.094 | -0.037 | 0.038 | -0.044 | 0.036 | -0.095 | -0.019 | -0.026 | -0.016 | -0.019 | -0.004 | 0.012 | -0.018 | 0.013
7 | LARP4B (UniProt Q92615) | -0.019 | 0.013 | -0.027 | -0.005 | 0.009 | -0.021 | 0.033 | 0.012 | -0.033 | -0.025 | 0 | 0.005 | 0.055 | 0.069 | -0.02 | -0.006 | 0.03 | -0.094 | 0.037 | 0.014
8 | MOCS1 isoform 8 (UniProt Q9NZB8) | -0.055 | -0.002 | 0.074 | 0.058 | -0.008 | 0.026 | 0 | -0.056 | 0.183 | 0.02 | 0.186 | 0.08 | -0.066 | 0.035 | 0.049 | -0.005 | -0.003 | 0.069 | -0.026 | -0.002
9 | KNL1 (UniProt Q8NG31) | -0.005 | -0.015 | 0.002 | 0 | -0.017 | 0.019 | -0.015 | 0.006 | -0.007 | 0.002 | 0.009 | -0.014 | 0.012 | -0.032 | 0.013 | 0.012 | -0.022 | 0 | 0.004 | 0.012
10 | KIF15 (UniProt Q9NS87) | 0.004 | 0.025 | -0.01 | 0.011 | -0.019 | 0.048 | -0.054 | -0.04 | -0.019 | -0.012 | -0.017 | 0.006 | 0.008 | -0.022 | 0.01 | 0.022 | -0.027 | 0.02 | 0.036 | -0.015
11 | MED14 (UniProt O60244) | -0.012 | 0.018 | 0.008 | 0.027 | 0.015 | 0 | -0.066 | -0.014 | -0.042 | 0.005 | 0.002 | -0.013 | 0.017 | -0.022 | 0.01 | 0.021 | -0.029 | -0.019 | 0.013 | 0.018
12 | LPIN1 isoform 7 (UniProt Q14693) | 0.047 | -0.046 | 0.027 | 0.003 | 0.003 | 0.011 | -0.006 | 0.038 | 0.132 | 0.034 | 0.02 | 0.07 | 0.035 | -0.025 | -0.033 | 0.066 | 0.022 | -0.016 | 0.007 | -0.009
13 | MRPL19 (UniProt P49406) | 0.02 | 0.079 | -0.041 | -0.003 | -0.007 | -0.032 | -0.019 | -0.014 | 0.005 | 0 | 0.067 | 0.027 | 0.034 | -0.057 | 0.029 | -0.021 | 0.01 | -0.013 | 0.023 | -0.002
14 | MACO1 (UniProt Q8N5G2) | -0.072 | -0.009 | -0.005 | -0.161 | 0.062 | -0.022 | -0.336 (active) | 0 | 0.012 | 0.022 | 0 | 0.043 | -0.003 | -0.04 | 0.01 | 0.018 | -0.043 | -0.023 | -0.002 | 0.095
15 | KLHL36 (UniProt Q8N4N3) | -0.047 | -0.001 | 0.06 | -0.112 | -0.313 (active) | -0.041 | 0.013 | -0.009 | 0.084 | 0.011 | 0.002 | -0.047 | 0.092 | -0.028 | 0.053 | -0.008 | -0.085 | -0.005 | -0.098 | -0.003
16 | MED8 isoform 2 (UniProt Q96G25) | 0.017 | 0.007 | -0.001 | 0.021 | 0.027 | 0.008 | 0 | 0.014 | 0.088 | -0.005 | 0.109 | 0.024 | 0.012 | 0.036 | 0.006 | -0.03 | -0.001 | -0.005 | -0.05 | -0.058
